Here are results for 60 compounds from PubChem BioAssay AID463190 (Sanford-Burnham Center for Chemical Genomics, 2010).

About 7,300 (2.2%) of roughly 330,000 compounds were called active. This is one part of a sample in which actives are shown more often than they occur.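 Rule for the calls: active = inhibition of at least 40%; inactive = the rest.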

The test can be described thus: growth inhibitors of tim10-1 mutant yeast, primary screen, luminescence, uHTS (AID 463190).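 Note: mutant grown at 25 °C; 0% = DMSO wells with yeast and 100% = wells holding no yeast.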 The conditions noted are these: S. cerevisiae tim10-1 ts strain growth, BacTiter-Glo, 24 h; at 20 µM; hits give high values.
For the compound `COc1cccc(C(=O)N/N=C(\C)c2cccc(NC(=O)c3ccc(F)cc3)c2)c1OC`, the inhibition – broadly, the drop in the measured response relative to a control, in per cent – was 20.1% (inactive). Under `OC(CNCC1CCCO1)Cn1c2ccc(Br)cc2c2cc(Br)ccc21` (stereo not given) stands 45.7% (active); under `Cc1ccc(S(=O)(=O)NC2CCCCCC2)cc1`, 21.3% (inactive). The figure for `CC(=O)c1cccc(NC(=O)C2CCCN(S(=O)(=O)c3cccc4nonc34)C2)c1` (stereo not given) is -2.16% (inactive). Under `O=C(COC(=O)c1ccccc1Br)Nc1nnc(-c2ccccc2)o1` stands 0.631% (inactive); under `CCC(C)NCCOCCOc1ccc(Br)cc1C` (stereo not given), -4.38% (inactive).

As to `N#C/C(=C\c1ccc(N2CCOCC2)o1)C(=O)N1CCOCC1`, the inhibition was 9.56% (inactive). Under `CCn1nc(C)c(NC(=O)/C=C/c2ccc(OC)c(COc3ccc(Br)cc3)c2)c1C` stands 52.1% (active). Under `CCOc1ccc(NC(=O)CN(C)C(=O)c2c(C)noc2C)cc1OCC` stands -5.08% (inactive); under `O=c1c2cc(-c3ccccc3)sc2nc2n1N=C(c1cccs1)CS2`, 20.5% (inactive); under `CCOC(=O)c1c(-c2ccccc2)oc2ccc(OCC(N)=O)cc12`, 18.7% (inactive). `S=c1[nH]nc(-c2cccnc2)n1/N=C/C(Cl)=C\c1ccccc1`: the inhibition is 41.6% (active). The figure for `Cn1cccc1C(=O)OCC(=O)NCCc1ccccc1` is -4.06% (inactive); for `Cc1ccc(CNC(=O)Cc2cn(C)c3ccccc23)cc1` it is 27.3% (inactive). The figure for `O=S(=O)(Nc1cc(Cl)ccc1N1CCOCC1)c1ccccc1Cl` is 12% (inactive); for `COc1cc(N2C(=O)CC3(CCCC3)CC2=O)cc(OC)c1OC` it is 11.2% (inactive). Under `O=C(Nc1ccncc1)c1ccc(Cl)c([N+](=O)[O-])c1` stands -50.2% (inactive); under `N/C(=N\OC(=O)Cc1ccccc1[N+](=O)[O-])c1ccc(Br)cc1`, 57% (active).

For the compound `COc1ccc(Cc2nnc(NC(=O)c3cc(OC)c(OC)c(OC)c3)s2)cc1OC`, the inhibition is 8.1% (inactive). The figure for `COCCNc1nc(-n2nc(C)cc2C)nc2sc3c(c12)CCCC3` is 30.3% (inactive).

For `COc1ccc(Cl)cc1NC(=O)CN1CCN(C(=O)N2CCOCC2)CC1`, the inhibition is 1.52% (inactive). Under `COc1ccc([N+](=O)[O-])cc1-c1nc2ccccc2nc1-c1ccccc1` stands 38.3% (inactive).

Turning to `COCc1cc(=O)[nH]c(-c2ccc(C(F)(F)F)cc2)n1`, the inhibition is -4.56% (inactive). Under `Cc1cc2cc(CNC(=O)c3cccs3)ccc2[nH]1` stands -2.64% (inactive); under `CCCc1[nH]nc2c1C(c1ccc(OC(=O)c3ccco3)cc1)C(C#N)=C(N)O2` (stereo not given), 8.03% (inactive). Under `CCOC(=O)c1c(-c2ccccc2)oc2ccc(OCC(=O)NN)cc12` stands 45.4% (active); under `CCC(=O)c1cn(CCOc2ccccc2OC)c2ccccc12`, 4.25% (inactive). The figure for `CCCc1nc2c(c(=O)c3ccccc3n2C)c(=O)n1C1CCCCCC1` is 43.1% (active); for `CCOC(=O)N1CCC(N2Cc3cccc(C(=O)Nc4ccc(S(=O)(=O)N(CC)CC)cc4)c3C2=O)CC1` it is 17.7% (inactive). For `COc1ccccc1NC(=O)N1CCCC1C(=O)NCc1cccs1` (stereo not given), the inhibition is 16.7% (inactive). The figure for `C/C(N)=C(/C#N)C(=O)COC(=O)c1cc(-c2ccc(C)cc2)nc2ccccc12` is 11.4% (inactive); for `Cc1ccc(C)c(-n2ccnc2SCC(N)=O)c1` it is 1.23% (inactive); for `Fc1ccc(/C=N/Nc2nc(-c3cccnc3)nc3ccccc23)cc1` it is 43.3% (active). In the case of `CCCCCCOc1ccc(OC(=O)c2cccnc2)cc1`, the inhibition was 7.23% (inactive). The figure for `Cc1cc(C(=O)NNC(=S)Nc2ccccc2C)cs1` is 24% (inactive); for `COc1ccc(OCC(=O)Nc2ccc(NC(=O)c3ccco3)c(C)c2)cc1` it is -11.8% (inactive); for `COc1ccc(Cl)cc1NC(=O)Cn1nc(-c2ccc(C)cc2)n(C)c1=S` it is 2.15% (inactive). The figure for `Cc1nonc1C1CCCN1C(=O)c1cc(COc2cccc(C(F)(F)F)c2)on1` (stereo not given) is 46.1% (active); for `CN1CCN(c2cc(=O)n(-c3ccc(Cl)cc3)c(=O)[nH]2)CC1` it is -20.5% (inactive). The figure for `COc1ccc(NC(=O)CCNC(=O)Cn2cnc3sc4c(c3c2=O)CCCC4)cc1OC` is -10.3% (inactive). For the compound `CN(C)CCCN(Cc1cc2cc3c(cc2[nH]c1=O)OCCO3)C(=O)NC1CCCCC1`, the inhibition was 7.7% (inactive).

With `Cc1ccc(C2=NN(C(=O)COc3ncnc4ccccc34)C(c3ccco3)C2)cc1` (stereo not given), the inhibition is -2.47% (inactive). Under `CCOC(=O)c1cc2cc(-c3c(C(=O)OCC)oc4cc(O)cc(O)c4c3=O)ccc2o1` stands 27.5% (inactive); under `Cc1ccc([N+](=O)[O-])c(OCCCNCC(C)O)c1` (stereo not given), 2.12% (inactive). With `O=C(c1cccc(C(=O)N2CCN(c3ccc(F)cc3)CC2)c1)N1CCN(c2ccc(F)cc2)CC1`, the inhibition was 40.1% (active).

Take `CC(=O)Oc1ccc(C(=O)Nc2nccs2)cc1`: the inhibition is 8.42% (inactive). The figure for `CCC(C(=O)OCC(=O)Nc1c(Cl)cc(Cl)cc1Cl)c1ccccc1` (stereo not given) is 39.5% (inactive). For `CN(C)CCCN(C(=O)c1ccc(S(=O)(=O)N2CCCc3ccccc32)cc1)c1nc2ccc(F)cc2s1`, the inhibition was 52.8% (active). Under `Cc1cc(NC(=O)CCS(=O)(=O)c2ccc(F)cc2)no1` stands -5.29% (inactive); under `CC1CN(C(=O)c2ccc([N+](=O)[O-])s2)CC(C)O1` (stereo not given), 17.2% (inactive); under `Cc1ccc(Cl)cc1NC(=O)C1CCCN(c2cnccn2)C1` (stereo not given), 12.5% (inactive). For `CCN(CC)S(=O)(=O)c1ccc(N2CCCC2)c(NC(=O)c2ccc([N+](=O)[O-])o2)c1`, the inhibition was 31.3% (inactive). The figure for `CNC(=O)c1csc(-c2ccccc2)n1` is 8.44% (inactive); for `COc1ccc(/C=C2/C(=O)N(c3ccccc3)N=C2C)c(OC)c1` it is 28.4% (inactive); for `COC(C[C@@H]1O[C@@H]1C(=O)[C@H](C)OCc1ccccc1)OC` it is -17.2% (inactive).

Take `Cc1c(C)n2c(SCC(=O)N3CCCC3)nnc2[nH]c1=O`: the inhibition was 0.597% (inactive). Under `Cc1ccc(C)c(N2CCN(C(=O)CCCCn3c(=O)[nH]c4ccccc4c3=O)CC2)c1` stands 40.7% (active). Under `COc1ccc(C(=O)c2c3ccc([N+](=O)[O-])cc3[n+]([O-])n2CCCN)cc1` stands 1.86% (inactive); under `O=C(CN1CCCCCC1)NCCN1C(=O)S/C(=C\c2ccccc2Cl)C1=O`, 12.4% (inactive); under `COc1ccc(N2CCN(C(=O)/C(C#N)=C/c3ccccc3)CC2)cc1`, 18.8% (inactive).
